PubChem BioAssay (Tox21)
Several values for one entry are separate records, joined by “and”; a condition that tells them apart may be missing. Identical values can stand only once. Inconclusive results are not listed. A call without a number means that no potency is given here. Activity calls are given as the source filed them. Unless noted, calls come from the whole dose curve; as a rule, active = well fitted cell-killing curve with a large enough effect in the repeat runs; inconclusive = weak or mixed curves, or effect the other way; inactive = flat fitted curve, though single readings scatter.

System: not listed separately
Test: qHTS assay to identify small molecule antagonists of the sonic hedgehog signaling (Shh) pathway (AID 1259369; calls by dose curve; note: nearly all actives have a fitted effect of over 45% in size; note: potency is the fitted concentration of half-maximal effect)
Details: NIH/3T3 Gli1-Luc reporter, Shh antagonist, luminescence 24 h; series mostly up to 92.4 µM
Outline: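 Gli1 transcriptional reporter (firefly Luc) in NIH/3T3 background, conditioned-medium activated. 24hr exposure, luminescence endpoint.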

Row | Structure (SMILES) | Potency
1 | Cc1c(N)cccc1C(F)(F)F | inactive
2 | CCN1C(=O)c2ccccc2C1Nc1ccc(OCCN2CCCCC2)cc1 (stereo unspecified) | 13.3 µM (active)
3 | CCOc1ccc2ccccc2c1C(=O)N[C@@H]1C(=O)N2[C@@H]1SC(C)(C)[C@@H]2C(=O)O | inactive
4 | Nc1ccc(C(=O)O)c(O)c1 | inactive
5 | O[C@@H]([C@H](O)[C@H](O)CBr)[C@H](O)CBr | inactive

Target: Estrogen receptor beta (Homo sapiens) (UniProt Q92731)
Sequence (Q92731 whole entry, looked up): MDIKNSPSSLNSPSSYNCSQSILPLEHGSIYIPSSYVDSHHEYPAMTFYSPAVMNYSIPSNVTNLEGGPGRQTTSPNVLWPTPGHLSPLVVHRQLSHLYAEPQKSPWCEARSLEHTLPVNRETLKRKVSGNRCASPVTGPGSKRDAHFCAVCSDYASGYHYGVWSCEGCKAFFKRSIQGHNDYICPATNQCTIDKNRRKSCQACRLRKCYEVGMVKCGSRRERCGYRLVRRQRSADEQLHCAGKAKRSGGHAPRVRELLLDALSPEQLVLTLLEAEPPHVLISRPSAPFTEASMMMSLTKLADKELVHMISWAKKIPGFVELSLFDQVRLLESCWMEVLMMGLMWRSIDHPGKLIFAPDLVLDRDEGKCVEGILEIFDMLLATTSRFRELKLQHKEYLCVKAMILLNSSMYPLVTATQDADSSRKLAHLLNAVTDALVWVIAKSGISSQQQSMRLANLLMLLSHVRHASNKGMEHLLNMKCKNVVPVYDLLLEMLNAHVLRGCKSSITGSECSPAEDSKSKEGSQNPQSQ
Test: qHTS assay to identify small molecule agonists of the estrogen receptor beta (ER-beta) signaling pathway (AID 1259377; active = well fitted activation curve with a large enough effect in the signal ratio in the repeat runs, not every such curve was filed as active; the % refers to the signal ratio)
Details: ER-beta-UAS-bla HEK293T, beta-lactamase FRET ratio, 16 h; series mostly up to 92.4 µM
Outline: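 Reporter cells (HEK293T, ER-beta-UAS-bla) receive compounds or DMSO after a 6 hr pre-incubation. They then incubate 16 hr at 37C/5% CO2, and fluorescence from LiveBLAzer B/G substrate is measured after 2 hours at room temperature.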

Row | Structure (SMILES) | Potency
6 | CCCCC(CC)CN1CN(CC(CC)CCCC)CC(C)(N)C1 (stereo unspecified) | inactive
7 | CC(=O)c1ccc(C(C)=O)cc1 | inactive
8 | CC(=O)OCC=C(C)C | inactive
9 | O=C(/C=C/c1ccccc1)OC/C=C/c1ccccc1 | inactive
10 | CCCCCCCC/C=C\CCCCCCCCN | inactive
11 | CN(C)CCN1CCN(c2cccc(Cl)c2)C1=O | inactive
12 | CCCCCCCCCCOC(=O)c1ccccc1C(=O)OCCCCCCCC | inactive
13 | CC(C)OC(=O)C(O)(CC(=O)O)CC(=O)O | inactive
14 | Cc1cccc(C)c1NC(=O)c1ccc(N)cc1 | inactive
15 | CCOC(=O)NNc1ccc(N(CC)CC(C)O)nn1 (stereo unspecified) | inactive
16 | CC1(C)[C@@H](O)CC[C@]2(C)[C@H]3C(=O)C=C4[C@@H]5C[C@@](C)(C(=O)O)CC[C@]5(C)CC[C@@]4(C)[C@]3(C)CC[C@@H]12 | inactive
17 | O=C(O)Cc1ccccc1Nc1c(Cl)cccc1Cl | inactive
18 | NC(=O)c1cccc([N+](=O)[O-])c1 | inactive
19 | CCc1cccc(CC)c1NC(=O)CN(CC(=O)O)CC(=O)O | inactive
20 | Clc1sc(Cl)c(Cl)c1Cl | inactive
21 | CCN(CC)c1ccc2c(-c3ccc(S(=O)(=O)O)cc3S(=O)(=O)[O-])c3ccc(=[N+](CC)CC)cc-3oc2c1 | inactive
22 | CC(CO)Oc1ccccc1 (stereo unspecified) | inactive
23 | COc1c(C)c2c(c(O)c1C/C=C(\C)CCC(=O)OCCN1CCOCC1)C(=O)OC2 | inactive
24 | CN(C)Cc1ccccc1O | inactive
25 | CCN1C(=O)c2ccccc2C1Nc1ccc(OCCN2CCCCC2)cc1 (stereo unspecified) | inactive
26 | O[C@@H]([C@H](O)[C@H](O)CBr)[C@H](O)CBr | inactive

Target: Estrogen receptor beta (Homo sapiens) (UniProt Q92731)
Test: qHTS assay to identify small molecule antagonists of the estrogen receptor beta (ER-beta) signaling pathway (AID 1259378; active = well fitted inhibition curve with a large enough effect in the signal ratio in the repeat runs, not every such curve was filed as active; the % refers to the signal ratio)
Details: ER-beta-UAS-bla HEK293T, beta-lactamase FRET ratio, 16 h; series mostly up to 92.4 µM
Outline: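 ER-beta-UAS-bla HEK293T (GripTite) cells in 2% charcoal-stripped FBS medium were preincubated 6 hr at 37C, dosed with compound, then stimulated with 1 nM E2 (final) for 16 hr; beta-lactamase reporter read by B/G FRET fluorescence after 2 hr substrate loading.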

Row | Structure (SMILES) | Potency
27 | CCCCC(CC)CN1CN(CC(CC)CCCC)CC(C)(N)C1 (stereo unspecified) | inactive
28 | CC(=O)c1ccc(C(C)=O)cc1 | inactive
29 | CC(=O)OCC=C(C)C | inactive
30 | O=C(/C=C/c1ccccc1)OC/C=C/c1ccccc1 | inactive
31 | CCCCCCCC/C=C\CCCCCCCCN | inactive
32 | CN(C)CCN1CCN(c2cccc(Cl)c2)C1=O | inactive
33 | CCCCCCCCCCOC(=O)c1ccccc1C(=O)OCCCCCCCC | inactive
34 | CC(C)OC(=O)C(O)(CC(=O)O)CC(=O)O | inactive
35 | Cc1cccc(C)c1NC(=O)c1ccc(N)cc1 | inactive
36 | CCOC(=O)NNc1ccc(N(CC)CC(C)O)nn1 (stereo unspecified) | inactive
37 | O=C(O)Cc1ccccc1Nc1c(Cl)cccc1Cl | inactive
38 | NC(=O)c1cccc([N+](=O)[O-])c1 | inactive
39 | CCc1cccc(CC)c1NC(=O)CN(CC(=O)O)CC(=O)O | inactive
40 | Clc1sc(Cl)c(Cl)c1Cl | inactive
41 | CCN(CC)c1ccc2c(-c3ccc(S(=O)(=O)O)cc3S(=O)(=O)[O-])c3ccc(=[N+](CC)CC)cc-3oc2c1 | inactive
42 | CC(CO)Oc1ccccc1 (stereo unspecified) | inactive
43 | CN(C)Cc1ccccc1O | inactive
44 | CCN1C(=O)c2ccccc2C1Nc1ccc(OCCN2CCCCC2)cc1 (stereo unspecified) | inactive
45 | O[C@@H]([C@H](O)[C@H](O)CBr)[C@H](O)CBr | inactive

System: not listed separately
Test: qHTS assay to identify small molecule agonists of the androgen receptor (AR) signaling pathway in the presence of an antagonist - cell viability counter screen (AID 1259379); note: nearly all actives have a fitted effect of over 25% in size; note: potency is the fitted concentration of half-maximal effect
Details: MDA-kb2 viability, CellTiter-Fluor, 16 h; series mostly up to 92.4 µM
Outline: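 Counter screen for cell viability run in parallel with the AR agonist-mode luciferase assay. MDA-kb2 cells were co-treated with nilutamide (3.0uM final) and compounds, then incubated 16 hr at 37C, and CellTiter-Fluor fluorescence was measured.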

Row | Structure (SMILES) | Potency
46 | Cc1cc(C)c(/C=C2\C(=O)Nc3ccccc32)[nH]1 | inactive
47 | CCCCC(CC)CN1CN(CC(CC)CCCC)CC(C)(N)C1 (stereo unspecified) | 21.1 µM (active)
48 | Cc1cc(=O)oc2cc(O)cc(O)c12 | inactive
49 | NC(=S)NC(N)=S | inactive
50 | CC(=O)OCC=C(C)C | inactive
51 | O=C(/C=C/c1ccccc1)OC/C=C/c1ccccc1 | inactive
52 | Cc1c2ccccc2c(C)c2c1ccc1ccccc12 | 53.9 µM (active) and 61.1 µM (active)
53 | CCCCCCCC/C=C\CCCCCCCCN | inactive
54 | CC(C)=CCNc1ncnc2c1ncn2[C@@H]1O[C@H](CO)[C@@H](O)[C@H]1O | inactive
55 | CN(C)CCN1CCN(c2cccc(Cl)c2)C1=O | inactive
56 | CCCCCCCCCCOC(=O)c1ccccc1C(=O)OCCCCCCCC | inactive
57 | O=S(=O)(O)c1ccc(Nc2nc(Nc3ccc(/C=C/c4ccc(Nc5nc(Nc6ccc(S(=O)(=O)O)cc6)nc(N(CCO)CCO)n5)cc4S(=O)(=O)O)c(S(=O)(=O)O)c3)nc(N(CCO)CCO)n2)cc1 | inactive
58 | CCOC(=O)NNc1ccc(N(CC)CC(C)O)nn1 (stereo unspecified) | inactive
59 | CC1(C)[C@@H](O)CC[C@]2(C)[C@H]3C(=O)C=C4[C@@H]5C[C@@](C)(C(=O)O)CC[C@]5(C)CC[C@@]4(C)[C@]3(C)CC[C@@H]12 | inactive
60 | O=C(O)Cc1ccccc1Nc1c(Cl)cccc1Cl | inactive
61 | c1ccsc1 | inactive

Row | Structure (SMILES) | Potency
62 | NC(=O)c1cccc([N+](=O)[O-])c1 | inactive
63 | CCc1cccc(CC)c1NC(=O)CN(CC(=O)O)CC(=O)O | inactive
64 | Clc1sc(Cl)c(Cl)c1Cl | inactive
65 | CCN(CC)c1ccc2c(-c3ccc(S(=O)(=O)O)cc3S(=O)(=O)[O-])c3ccc(=[N+](CC)CC)cc-3oc2c1 | 12.6 µM (active)
66 | CC(CO)Oc1ccccc1 (stereo unspecified) | inactive
67 | COc1c(C)c2c(c(O)c1C/C=C(\C)CCC(=O)OCCN1CCOCC1)C(=O)OC2 | inactive
68 | Nc1cc(Cl)c(O)c(Cl)c1 | inactive
69 | CN(C)Cc1ccccc1O | inactive
70 | ClCCl | inactive
71 | CCCCCCOC(=O)C(C)CC (stereo unspecified) | inactive
72 | Cc1c(N)cccc1C(F)(F)F | inactive
73 | CCN1C(=O)c2ccccc2C1Nc1ccc(OCCN2CCCCC2)cc1 (stereo unspecified) | inactive
74 | CCOc1ccc2ccccc2c1C(=O)N[C@@H]1C(=O)N2[C@@H]1SC(C)(C)[C@@H]2C(=O)O | inactive
75 | Nc1ccc(C(=O)O)c(O)c1 | inactive
76 | O[C@@H]([C@H](O)[C@H](O)CBr)[C@H](O)CBr | inactive
